# High-throughput results (PubChem)
# D1 potentiator: potentiators of human D1 dopamine receptor | actives 0.036% (n = 360,000) | potentiation, % at 10 µM | HEK293 TREx D1 cells, calcium flux, dopamine EC20 potentiation | P21728; in the data active = potentiation above about 30%; note: 0% is about no effect
# D1 antagonist: antagonists of human D1 dopamine receptor; actives 3.2% (n = 360,000); activity change, negative = inhibition, % at 10 µM; AID 504652; HEK293 TREx D1 cells, calcium flux, dopamine EC80; hits give low values; P21728; in the data active = activity change below about -30%; note: % is set by controls: 0 for no effect and ±100 for the full control effect
#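 After overnight tetracycline induction at 30 C, force-coupled D1 HEK293 cells took up a no-wash calcium dye at room temperature. Compounds were added and monitored 180 s, and the response to EC80 dopamine was then recorded.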
# TRPV1 ag: activates the human vanilloid receptor TRPV1; TRPV1-expressing cells, Fluo-8 calcium influx, agonist mode; activation, % at 8.33 µM; actives 0.19% (n = 320,000); AID 540275; in the data active = activation above about 80%; inconclusive = between about 30% and that limit; note: 0% is about no effect
#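 TRPV1-expressing cells were cultured overnight at 35.5C and loaded with Fluo-8 calcium dye for 40 to 90 min at room temperature. After a 10 s baseline, compound was added and calcium influx was read kinetically for 3 min (ex 480/em 520 nm).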
# TRPV1 PAM: human TRPV1 potentiation | Q8NER1 | TRPV1-expressing cells, Fluo-8 calcium influx, capsaicin EC20 potentiation | potentiation, % at 8.33 µM | actives 0.02% (n = 320,000) | AID 540277; in the data active = potentiation above about 80%; inconclusive = between about 30% and that limit; note: 0% is about no effect
#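 Cells expressing TRPV1 were dye-loaded with Fluo-8 and read kinetically: 10 s baseline, 3 min after compound (agonist portion), then 2 min after EC20 capsaicin (allosteric enhancer portion). Calcium-bound dye fluorescence at 480/520 nm.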
# D1 agonist: agonists of human D1 dopamine receptor. actives 1% (n = 360,000). P21728. HEK293 T-REx D1 cells, calcium flux, agonist mode. AID 504660. activation, % at 2 µM; in the data active = activation above about 30%; note: 0% is about no effect
#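 Agonism was scored from calcium flux recorded over 180 s (1 read/s) after pintool compound addition, following a 10-cycle baseline. Cells were inducible force-coupled HEK293 TREx D1, plated overnight at 30 C and loaded with no-wash calcium dye.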
# The depositor's hits bear a star; i = inactive; ? = inconclusive; nt = not tested or not shown. Shown are actives, neighbours in structure and some others; about 4.2% of the full set was active somewhere.
SMILES,D1 potentiator,D1 antagonist,TRPV1 ag,TRPV1 PAM,D1 agonist
CCOC(=O)c1ccc(NC(=O)C(CC)Sc2nc3ccncc3[nH]2)cc1 (stereo not given),-1,25,nt,nt,53*
CC(C)(C)/C(Cn1cncn1)=N\OC(=O)Nc1ccc(Cl)cc1,-7,-55*,26,-5,5
CCc1ccc(OCC(O)CN2CCN(c3ccc(OC)cc3)CC2)cc1 (stereo not given),0,-40*,-8,-12,30*
COCCNc1nc(NCc2cccc(Cl)c2)c2cnn(C)c2n1,0,-6,nt,nt,5
CN(C)CCCN(C(=O)c1ccc(S(=O)(=O)N2CCCCC2)cc1)c1nc2cc3c(cc2s1)OCO3,1,-4,0,-8,33*
CCOc1ccc(OCCNCc2ccc(OC(C)C(=O)N(C)C)c(OCC)c2)cc1 (stereo not given),-2,10,-2,-3,56*
Cc1ccc(S(=O)(=O)N2CCOCC2)cc1C(=O)OCc1nnc(-c2ccccc2)o1,-8,-13,5,1,0
O=C(NCCc1ccc(Cl)cc1)c1ccc(Cn2c(=O)[nH]c3ccccc3c2=O)cc1,-3,10,-4,10,0
COc1ccc([C@]23Cc4cc(OC)c(OC)cc4C(O2)c2c(cc(C)n(Cc4ccccc4)c2=O)O3)cc1,0,0,i,i,2
O=C(NCc1ccccc1)c1onc(CSc2ccc(Cl)cc2)c1C(=O)NCC1CC1,-4,-14,-1,8,6
O=C1C2CC=CCC2C(=O)N1c1ccc(N2CCN(c3ccccn3)CC2)c([N+](=O)[O-])c1 (stereo not given),-4,-36*,15,-2,14
C/C(=N\NC(=O)c1c(Cl)c(C)nn1C)c1ccc(NC(=O)COc2ccc(Cl)cc2C)cc1,-16,-41*,-1,20,1
COC(=O)c1cc(CNC(=O)c2ccc(S(=O)(=O)N(C)c3ccccc3)cc2)ccc1OC,-21,-68*,?,-18,1
Cc1ccc(C(=O)Nc2ccc(Oc3cccc(C(F)(F)F)c3)nc2)cc1,3,-31*,?,-6,30
COc1ccc(NC(=O)Nc2cc(C)cc(C)c2)cn1,-2,-2,?,-18,4
O=C1S/C(=C\c2ccc(N3CCOCC3)o2)C(=O)N1Cc1c(F)cccc1Cl,-14,27,26,-7,62*
CCN1CCN(Cc2c(O)ccc3oc(C)c(C(=O)Nc4cccc(C(F)(F)F)c4)c23)CC1,0,-23,nt,nt,50*
COc1ccc(Cn2cc(C(=O)c3ccc(OC)cc3)c(=O)c3cc4c(cc32)OCCO4)cc1,5,4,nt,nt,3
CC(=NCCc1ccccc1)C1=C(O)CSC1=O,-4,-46*,3,-11,2
COc1ccc(N=Nc2[nH]c3ccc(C)cc3c2O)cc1,-7,5,8,27,0
Cc1cc(C)c(NC(=O)CSc2ncc3c(n2)-c2cc(Cl)ccc2N(C)S3(=O)=O)c(C)c1,-3,14,nt,nt,1
CC(=O)Nc1ccccc1-c1nc2ccccc2n(C(C)C(=O)Nc2ccccc2C(F)(F)F)c1=O (stereo not given),0,-8,nt,nt,2
Cc1cc(Br)ccc1NC(=O)CCSc1ccccc1,-2,1,9,6,1
CCCOc1ccc(NC(=O)CC2C(=O)N(c3ccccc3)C(=O)N2CCC(C)C)cc1 (stereo not given),0,-2,nt,nt,1
CN(C)c1ccc(C(=S)N2CCN(c3ccc([N+](=O)[O-])cc3)CC2)cc1,-4,-32*,-2,-15,1
SMILES,D1 potentiator,D1 antagonist,TRPV1 ag,TRPV1 PAM,D1 agonist
Cc1ccccc1CN1C(=O)c2ccccc2Sc2ccc(C(=O)NCc3ccccc3)cc21,-3,-2,nt,nt,0
C=CCC(=O)NC1CC(C)(C)Cc2c1cnn2-c1ccc(C)cc1 (stereo not given),-9,-17,15,-2,0
CCc1ccc(NC(=O)CC(c2cc(OC)c(OC)c(OC)c2)N2Cc3ccccc3C2=O)cc1 (stereo not given),-2,4,nt,nt,2
O=C(NCc1cccnc1)c1ccc(-c2ccc(Cl)cc2)o1,-2,6,86*,-17,2
CCCc1cc(-c2n[nH]c(C)c2-c2ccc(C(=O)OCC)o2)c(O)cc1O,-2,63,nt,nt,65*
COc1cc(NC(=O)c2nn(-c3ccc(F)cc3)c(=O)n(C)c2=O)cc(OC)c1OC,-1,9,nt,nt,1
CC(=O)NCCNC(=O)CCCc1nnc2n(CCC(C)C)c(=O)c3sccc3n12,-5,7,nt,nt,0
COc1cccc(-c2c(C(=O)N/N=C/c3ccsc3)nnn2-c2nonc2N)c1,15,29,-5,?,163*
CCOc1ccc(C(=O)NC(Cc2ccccc2)C(=O)OC)cc1 (stereo not given),-3,-32*,4,-1,-2
CCn1c2ccccc2c2cc(NC(=O)c3cc(C)on3)ccc21,-15,-45*,?,-9,0
O=C(CSC(=S)N1CCSCC1)c1ccc(Cl)cc1,1,-46*,?,17,9
Cc1cccc(OCCn2cc(/C=N/NC(=O)c3ccncc3)c3ccccc32)c1,0,-15,8,-13,-1
COc1ccc(/C(C)=N/Nc2cccc(C(=O)O)c2)cc1OC,0,16,-6,2,-2
O=C(CCCn1c(=O)[nH]c2ccccc2c1=O)NCCSCc1ccccc1,2,-4,1,-8,1
CCn1c(=O)n(CC)c2cc(N3CCCCC3)c(NC(=O)Nc3ccccc3C(F)(F)F)cc21,-5,13,nt,nt,0
CCN(CC)c1ccc(NC(=O)c2cc3ccccc3o2)c(C)c1,1,-15,83*,-17,6
CC(C)NC(=O)c1ccc(CN2CCC(Cc3ccccc3)CC2)cc1,-8,29,4,24,6
COc1ccc(NC(=O)c2nnn(CC(=O)Nc3ccccc3OC)c2N)c(OC)c1,-4,0,0,1,1
CC(=O)c1cccc(NC(=O)NCCc2c[nH]c3ccccc23)c1,13,-12,-5,-7,5
Cc1ccc(Nc2ncnc3c2nc2n3CCCC2)c(Br)c1,-2,5,nt,nt,-2
CCOC(=O)C1CCCN(Cc2cc(=O)oc3cc(C)ccc23)C1 (stereo not given),-2,-41*,9,-12,0
C/C(=N\Nc1ccc([N+](=O)[O-])cc1)c1ccc(O)cc1,-14,-27,5,2,37*
CC1CCc2c(sc3nnn(Cc4ccc(F)cc4)c(=O)c23)C1 (stereo not given),-2,-45*,nt,nt,3
COc1ccc(OC)c(CNC(=O)CCCn2c(=O)c3cccn3c3cccnc32)c1,-3,-15,nt,nt,3
Cc1cc(C)c2c(n1)sc1c(=O)n(-c3ccccc3C(F)(F)F)nnc12,3,1,nt,nt,0
